Bioassay records: PubChem, several laboratories
Sampled rows, rich in hits. Any-hit rate of the full collection: about 1.4%.
GLD-1 TGE inh: GLD-1/TGE RNA complex disruptors, primary screen, biochemical, fluorescence polarization; 320,000 compounds, 0.44% hits; AID 2280, 2010; inhibition, % at 5.96 µM; purified GLD-1 + fluorescein TGE RNA;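 active means percent inhibition above a per-plate cutoff, the plate mean of test compounds plus 3 SD, cut at about 30% in these data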;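 further: 0% = DMSO wells with GLD-1 and probe and 100% = wells lacking GLD-1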
E coli Lon inh: inhibitors of E. coli Lon protease, primary screen, biochemical, fluorescence polarization; purified E. coli Lon protease; 360,000 compounds, 0.42% hits; AID 602123, 2011; P0A9M0; inhibition, % at 7.94 µM; in the data active means inhibition above about 13%, passing the limit was not always enough;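 further: 0% = enzyme with probe and DMSO and 100% = no enzyme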
BCLXL inh: inhibitors of human Bcl-xL, primary screen, biochemical, fluorescence polarization, HTS; Bcl-2-like protein 1 (Homo sapiens), Q07817; GST-Bcl-xL / FITC-Bim BH3 peptide fluorescence polarization; inhibition, % at 10.9 µM; 320,000 compounds, 0.7% hits; AID 2129, 2009;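 active means inhibition above the mean of all tested compounds plus 3 SD, cutoff set per campaign, cut at about 30% in these data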;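 further: 0% = DMSO wells and 100% = unlabeled Bim-BH3 peptide competitor; inhibitors lower millipolarization by displacing the labeled peptide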
Target sequence (Q07817 whole entry, looked up): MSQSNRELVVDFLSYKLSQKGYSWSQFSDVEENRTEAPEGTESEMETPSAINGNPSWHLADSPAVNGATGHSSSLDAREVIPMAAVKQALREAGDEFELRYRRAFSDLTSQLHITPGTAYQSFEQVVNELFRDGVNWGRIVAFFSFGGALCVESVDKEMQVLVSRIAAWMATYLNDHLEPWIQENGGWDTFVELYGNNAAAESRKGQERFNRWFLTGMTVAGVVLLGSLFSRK
MEX-5 binding: MEX-5 zinc finger RNA-binding disruptors – biochemical, C. elegans, fluorescence polarization, MLPCN library, primary screen | Zinc finger protein mex-5 (Caenorhabditis elegans), Q9XUB2 | MEX-5/FITC-TCR2 RNA binding; stronger effect = lower value | activity score (negative = inhibition of binding), % at 10 µM | 300,000 compounds, 0.38% hits | AID 1832, 2009;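 active means inhibition past about -25% in most replicates, and total fluorescence under double the plate's negative control median, limit read from the data; inconclusive means replicates evenly split on the limit, or fluorescence at least double controls; inactive means too little inhibition in most replicates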;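 further: 0% = DMSO and -100% = 5 µM competing unlabeled TCR2 RNA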
EBV gp42 inh: Epstein-Barr virus gp42 inhibitors, primary screen, biochemical, uHTS, fluorescence polarization. Fluorescence polarization binding assay, mP read-out. Glycoprotein 42 (Epstein-Barr virus (strain AG876)), Q1HVG2. AID 1085, 2008. 220,000 compounds, 0.42% hits. inhibition, % (tested at 21.74 µM); in the data active means inhibition above about 50%
MCL1 BIM primary: inhibitors of MCL1 binding to BIM-BH3, primary screen, biochemical, fluorescence polarization; Induced myeloid leukemia cell differentiation protein Mcl-1 (Homo sapiens), Q07820; GST-MCL1 / FITC-Bim-BH3 fluorescence polarization; inhibition, % at 10.9 µM; 320,000 compounds, 0.68% hits; AID 2057, 2009;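 active means inhibition above the mean inhibition of all tested compounds plus 3 SD, set per campaign, cut at about 40% in these data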;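 further: 0% = DMSO wells and 100% = unlabeled Bim-BH3 peptide control; higher means more loss of mP so more displacement of Bim peptide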
Target sequence (Q07820 whole entry, looked up): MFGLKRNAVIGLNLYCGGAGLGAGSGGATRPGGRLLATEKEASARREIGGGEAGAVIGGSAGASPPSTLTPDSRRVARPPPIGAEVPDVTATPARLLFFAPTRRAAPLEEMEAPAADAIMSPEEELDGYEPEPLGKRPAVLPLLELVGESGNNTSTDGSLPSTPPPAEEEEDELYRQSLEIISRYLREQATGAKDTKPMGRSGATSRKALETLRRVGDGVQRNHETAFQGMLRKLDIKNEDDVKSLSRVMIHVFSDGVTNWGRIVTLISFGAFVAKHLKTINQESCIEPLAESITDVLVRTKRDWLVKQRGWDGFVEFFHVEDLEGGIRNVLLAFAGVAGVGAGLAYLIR
GLD-1 TGE cf: GLD-1/TGE RNA binding inhibitors, retest, confirmation, biochemical, fluorescence polarization, triplicate; shares compounds with GLD-1 TGE inh; 550 compounds, 10% hits; GLD-1/FL-TGE RNA fluorescence polarization; inhibition, % at 5.96 µM;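 active means average inhibition across triplicates above the hit cutoff set in the primary screen, cut at about 32% in these data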;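 further: 0% = GLD-1 with RNA probe and DMSO and 100% = wells lacking GLD-1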
* hit, by the source's call; ? = inconclusive; . = no result given.

SMILES | GLD-1 TGE inh | E coli Lon inh | BCLXL inh | MEX-5 binding | EBV gp42 inh | MCL1 BIM primary | GLD-1 TGE cf
CCOc1ccccc1NC(=O)NNC(=O)COc1cccc(C)c1C | 6 | 11 | -3 | 3 | . | 4 | .
Cn1c(CNC(=O)CNS(=O)(=O)c2ccc(F)cc2F)cc(=O)n(C)c1=O | 2 | -3 | 7 | 0 | . | 11 | .
COc1cc(/C=N/NS(=O)(=O)c2ccc(C)c([N+](=O)[O-])c2)cc([N+](=O)[O-])c1O | -5 | 4 | 5 | -8 | . | 5 | .
CCOC(=O)C1=C(Cc2ccc(F)cc2)C(=O)c2ccccc2C1=O | 66* | -9 | 35* | 0 | 0 | 41* | 2
O=C1NCCN(Cc2cccc(Oc3ccccc3)c2)C1CC(=O)N1CCCO1 (stereo not given) | 2 | -4 | 4 | 4 | -11 | -4 | .
O=C(CN1CCCc2ccccc21)NC(=O)NCc1ccccc1 | -4 | 8 | 13 | 0 | 0 | 4 | .
CC(NS(=O)(=O)OCC(Cl)(Cl)Cl)c1ccc(C(C)(C)C)cc1 (stereo not given) | 14 | 5 | 3 | -1 | . | 0 | .
COc1ccc(NC(=O)C2CCCN(C(=O)Nc3ccc(F)cc3)C2)cc1 (stereo not given) | -1 | -11 | 1 | -3 | . | -1 | .
Cc1ccc(-c2csc(N3CCN(CCCn4c(C(F)(F)F)nc5ccccc54)CC3)n2)cc1 | 40* | -5 | 3 | 0 | . | 1 | -1
CCN1CCN(C(=O)C(C)Nc2cc(Cl)c(OC)cc2OC)CC1 (stereo not given) | 36* | 10 | 53* | -17 | 35 | 48* | 26
Cc1cc2ccccc2n1CCNC(=O)c1cccs1 | 49* | 13 | 42* | -5 | -4 | 39 | 6
CCN1CCN(Cc2ccc(NC(=O)c3ccc(C)c(NC(=O)c4ccc5n[nH]nc5c4)c3)cc2C(F)(F)F)CC1 | -6 | 5 | 5 | 12 | -8 | -3 | .
Nn1c(SCC(=O)NCCN2C(=O)CSC2=O)nnc1-c1ccc(OC(F)F)cc1 | 1 | -7 | -8 | 0 | . | -10 | .
CCOc1cccc(=O)c2c(C)n(C)c(C)c12 | 40* | 11 | 26 | -7 | 2 | 28 | -4
CC1CN(C(=O)C2CC2)C(C)CN1C(=O)C1CC1 (stereo not given) | 34* | -4 | 2 | -1 | -12 | 3 | -5
COc1ccc(S(=O)(=O)C(C#N)c2nc3ccccc3nc2N2CCC(C)CC2)cc1 (stereo not given) | 42* | . | 49* | -47* | . | 47* | 5
COc1ccccc1C(=O)Nc1ccc(-c2nnn(CC(=O)N3CCN(C(=O)c4ccco4)CC3)n2)cc1 | 51* | -6 | 0 | 1 | -2 | -4 | -6
O=C(/C=C/c1ccc(Cl)cc1)NCc1cccs1 | 65* | -1 | 7 | -1 | 10 | 9 | 12
OC(c1ccc(F)c(F)c1)c1nc(-c2cccc(F)c2)cs1 (stereo not given) | . | -14 | . | . | . | . | .
CC(=O)Nc1ccc(N=Cc2c(O)c3ccccc3oc2=O)cc1 | . | -4 | . | -10 | . | . | .
NS(=O)(=O)c1ccc2c(c1)C1C=CCC1C(C1CC=CCC1)N2 (stereo not given) | 34* | -18 | 46* | 0 | -2 | 44* | 9
O=S(=O)(c1ccccc1)c1ccc(N2CCCCCC2)cc1 | 12 | 7 | 7 | -1 | . | 14 | .
CC(C)N1CC2=C(OC(N)=C(C#N)C2c2cccnc2)/C(=C/c2cccnc2)C1 (stereo not given) | 39* | 5 | 45* | . | 20 | 37 | 5
COc1cccc(-c2nnc(NC(=O)C(C)C)o2)c1 | 37* | -9 | 47* | 1 | 2 | 50* | 0
O=C(COC(=O)/C=C/c1cccc(Cl)c1)Nc1ccccc1-c1ccccc1 | 47* | . | -1 | 1 | -12 | 5 | -2
SMILES | GLD-1 TGE inh | E coli Lon inh | BCLXL inh | MEX-5 binding | EBV gp42 inh | MCL1 BIM primary | GLD-1 TGE cf
CCCN1C(=O)/C(=C\C=C2/Sc3ccccc3N2CC)SC1=S | . | . | . | 1 | -9 | . | .
Cc1cccc(N2CCN(C(=O)CCc3nc4ccccc4c(=O)[nH]3)CC2)c1C | 1 | -7 | . | . | . | . | .
CCOc1ccc2[nH]c(=O)c(CN(Cc3cccs3)Cc3nnnn3C(C)(C)CC)cc2c1 | 109* | -9 | 7 | 1 | -4 | 4 | -5
O=C1COc2ccc(C(=O)COC(=O)CCSc3ccccc3)cc2N1 | 59* | -7 | -19 | -2 | -10 | -10 | -9
CSC1=NC(C)(C)CC2(C)Nc3ccccc3N12 (stereo not given) | 47* | 10 | 15 | 0 | -6 | 6 | 0
O=C(/C=C/c1ccc(Cl)c([N+](=O)[O-])c1)Nc1ccc(NC(=O)c2ccco2)cc1 | . | -2 | . | -1 | 4 | . | .
COC(=O)c1c(C(=O)OC)c2cccc3cc(-c4ccccc4)c4ccc1c4n32 | 31* | 4 | 25 | 0 | 25 | 33 | 15
Cc1ccc(N/N=C(\C#N)C(=O)c2ccsc2)cc1 | 7 | 4 | 6 | -1 | -14 | -1 | .
C=CCOc1ccc(/C=C/C(=O)OCC(=O)N(C)CC(=O)Nc2ccccc2Cl)cc1 | 5 | 5 | -3 | -2 | . | -5 | .
CCn1ccc(C(=O)NC2C(=O)N3C(C(=O)O)=C(C)CSC23)n1 (stereo not given) | -1 | -6 | -2 | . | -13 | 0 | .
O=C(Nc1cccc2ccccc12)c1ccccc1Cl | 51* | -7 | 0 | 0 | . | 0 | 1
Cn1c(=O)c2cc(NCc3ccccc3)nnc2n(C)c1=O | 32* | -2 | 46* | -3 | 0 | 44* | 5
CCc1ccccc1NC(=O)CN1CCN(C(=O)CCC(=O)N2CCC(c3ccccc3)=N2)CC1 | 0 | -8 | 0 | . | . | -6 | .
CCN(c1ccccc1)S(=O)(=O)c1ccc(Cl)c(NC(=O)CSc2n[nH]c(N)n2)c1 | 39* | -1 | -1 | 0 | -17 | -2 | 0
Nc1cccc2c1C(=O)N(C(=O)c1cccc(S(=O)(=O)N3CCCCCC3)c1)C2=O | 38* | 9 | 28 | -1 | -3 | 31 | 15
